Screens: PubChem, several laboratories
Rows were chosen to be rich in hits. Some 2% of all compounds tested hit in one or more screens of this group.
PKA-R2B activ – activators of human PKA-R2B complex | PKA-R2B holoenzyme dissociation, Cy5-IP20 fluorescence polarization; R2B truncated from residue 108, S112A mutant; 0% DMSO only, 100% 113 µM cGMP | activation, % at 11.4 µM | AID 504700 | hit rate 0.079% among 340,000;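 active means activation above a cutoff set at the mean over all compounds plus 3 SD, cut at about 18% in these data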;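 further: higher means more holoenzyme dissociation and a rise in polarization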
Target sequence (P31323 whole entry, looked up, other chains not shown, the tested form may be a part): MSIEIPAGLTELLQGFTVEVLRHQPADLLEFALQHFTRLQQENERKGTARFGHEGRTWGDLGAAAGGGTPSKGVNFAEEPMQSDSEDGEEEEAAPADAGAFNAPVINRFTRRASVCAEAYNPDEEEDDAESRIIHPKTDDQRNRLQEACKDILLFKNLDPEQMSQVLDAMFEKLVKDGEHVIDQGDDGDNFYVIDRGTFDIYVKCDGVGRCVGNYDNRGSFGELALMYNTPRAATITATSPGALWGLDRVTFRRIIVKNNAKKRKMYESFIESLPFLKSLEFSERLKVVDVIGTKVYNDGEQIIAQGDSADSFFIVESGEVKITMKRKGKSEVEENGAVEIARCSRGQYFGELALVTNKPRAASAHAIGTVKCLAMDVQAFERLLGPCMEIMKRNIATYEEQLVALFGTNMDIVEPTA
MsrA inh – inhibitors of bovine MsrA; purified bovine MsrA, absorbance read-out; inhibition, % at 15.5 µM; hit rate 0.75% among 360,000; AID 651718
MsrA act – activates bovine MsrA enzyme; activation, % at 10.6 µM; purified bovine MsrA, absorbance read-out; hit rate 0.3% among 360,000; AID 602163; in the data active means activation above about 7.5%
SUMO Mot1 rescue – inhibitors of SUMOylation pathway: yeast Mot1-301 growth rescue. S. cerevisiae Mot1-301 growth rescue, ATP luminescence, 38.5C; percent above DMSO median, 100 means doubled. growth rescue, % at 18.8 µM. hit rate 1% among 320,000. AID 2716;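 active means every valid replicate shows activation above 250% relative to neutral control wells; inactive means the rest, any valid replicate at or below 250%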
PKA-R1A activ – activates the PKA-R1A holoenzyme complex; activation, % at 11.4 µM; PKA-R1A dissociation, Cy5-IP20 fluorescence polarization; scaled: DMSO 0%, 113 µM cGMP 100%; hit rate 0.083% among 340,000; P00514+P68181;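 active means percent activation above the mean of all tested compounds plus 3 SD, cut at about 19% in these data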;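 further: higher means more PKAc released from R1A so a rise in polarization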
MsrA inh confirm – bovine MsrA inhibition, confirmed; shares compounds with MsrA inh; purified bovine MsrA, absorbance read-out; inhibition, % at 15.5 µM; hit rate 41% among 2,300; AID 651822;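 further: coupled to thioredoxin reductase with NADPH and selenocystamine and DMSO as substrate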
Numbers stand for hits. Unless noted, no stated cut-off is given here; in the data, active means inhibition above about 4.5%; inactive means the rest.

Results for O=C(O)c1cc(-c2ccc(/C=N/N3C(=O)C4C5C=CC(C6CC56)C4C3=O)o2)ccc1Cl (stereo not given) ?
PKA-R2B activ: inactive; MsrA inh: 5.4; MsrA act: inactive; SUMO Mot1 rescue: inactive; PKA-R1A activ: inactive; MsrA inh confirm: 7.8

Results for COc1ccc(-c2cc(C(F)F)nc(-n3nc(C)cc3C)n2)cc1 ?
PKA-R2B activ: inactive; MsrA inh: 15; MsrA act: inactive; SUMO Mot1 rescue: inactive; PKA-R1A activ: inactive; MsrA inh confirm: 16

Results for S=c1[nH]nc(-c2ccncc2)n1CC1CCCO1 (stereo not given) ?
PKA-R2B activ: inactive; MsrA inh: inactive; MsrA act: inactive; SUMO Mot1 rescue: inactive; PKA-R1A activ: inactive

How did CS/C(=C/[N+](=O)[O-])Nc1cccc2c1C(C)CC2(C)C (stereo not given) do in these assays?
PKA-R2B activ: inactive; MsrA inh: 23; MsrA act: inactive; SUMO Mot1 rescue: inactive; PKA-R1A activ: inactive; MsrA inh confirm: 20

Results for CCCNC(=O)C1(C)CCN(Cc2ccc(C(=O)OCC)cc2)C1 (stereo not given) ?
MsrA inh: inactive; MsrA act: inactive

What do the screens show for `COC(=O)/C=C1/S/C(=N/NC(=O)c2ccccc2C)NC1=O`?
PKA-R2B activ: inactive; MsrA inh: 6.7; MsrA act: inactive; SUMO Mot1 rescue: inactive; PKA-R1A activ: inactive; MsrA inh confirm: inactive

What do the screens show for `CC(=O)N1CCN(C2=NC(=O)/C(=C\c3cccs3)S2)CC1`?
PKA-R2B activ: inactive; MsrA inh: inactive; MsrA act: inactive; SUMO Mot1 rescue: inactive; PKA-R1A activ: inactive

What do the screens show for `O=S(=O)(Nc1ccc(S(=O)(=O)N2CCCCCC2)cc1)c1cccs1`?
PKA-R2B activ: inactive; MsrA inh: inactive; MsrA act: inactive; SUMO Mot1 rescue: inactive; PKA-R1A activ: inactive

Results for O=C(O)c1ccc(/C=C(\c2nc3ccccc3[nH]2)c2nc3ccccc3s2)cc1 ?
PKA-R2B activ: inactive; MsrA inh: 5.4; MsrA act: inactive; SUMO Mot1 rescue: inactive; PKA-R1A activ: inactive; MsrA inh confirm: 5.3

What do the screens show for `COCCNC(=O)/C(C#N)=C/C(C)=C/c1ccccc1`?
PKA-R2B activ: inactive; MsrA inh: 6.0; MsrA act: inactive; SUMO Mot1 rescue: inactive; PKA-R1A activ: inactive; MsrA inh confirm: inactive

Results for O=[N+]([O-])c1ccc2c(c1)CO[C@]21O[C@H](CCO)C[C@H](O)[C@H]1O ?
MsrA inh: inactive

How did O=C(COc1ccc2oc(-c3ccco3)cc(=O)c2c1)N1CCCCC1 do in these assays?
PKA-R2B activ: inactive; MsrA inh: 4.7; MsrA act: inactive; SUMO Mot1 rescue: inactive; PKA-R1A activ: inactive; MsrA inh confirm: inactive

How did CC(=O)c1sc(NC(=O)c2ccc(Br)o2)nc1C do in these assays?
PKA-R2B activ: inactive; MsrA inh: 5.6; MsrA act: inactive; SUMO Mot1 rescue: inactive; PKA-R1A activ: inactive; MsrA inh confirm: inactive

What do the screens show for `CCCn1c(O)c(N=NC(=O)c2ccco2)c2ccccc21`?
PKA-R2B activ: inactive; MsrA inh: 4.7; MsrA act: inactive; SUMO Mot1 rescue: inactive; PKA-R1A activ: inactive; MsrA inh confirm: 5.3

What do the screens show for `N#Cc1nc(-c2cccs2)oc1N1CCOCC1`?
PKA-R2B activ: inactive; MsrA inh: 5.1; MsrA act: inactive; SUMO Mot1 rescue: inactive; PKA-R1A activ: inactive; MsrA inh confirm: inactive

How did CCCC1=[N+](CC(=O)c2ccccc2)CCn2c(C)ccc21 do in these assays?
PKA-R2B activ: inactive; MsrA inh: 5.2; MsrA act: inactive; SUMO Mot1 rescue: inactive; PKA-R1A activ: inactive; MsrA inh confirm: 4.6

Results for CCOC(=O)c1sc(C)c2c(=O)n(CC)nnc12 ?
PKA-R2B activ: inactive; MsrA inh: 5.7; MsrA act: inactive; SUMO Mot1 rescue: inactive; PKA-R1A activ: inactive; MsrA inh confirm: inactive

What do the screens show for `O=C1CC(C(=O)Nc2ccc(F)cc2)S/C(=N\N=C\c2ccco2)N1` (stereo not given)?
PKA-R2B activ: inactive; MsrA inh: 6.3; MsrA act: inactive; SUMO Mot1 rescue: inactive; PKA-R1A activ: inactive; MsrA inh confirm: 5.0

What do the screens show for `O=C1C2C3C=CC(C4CC34)C2C(=O)N1/N=C/c1ccc(-c2ccc(Cl)cc2[N+](=O)[O-])o1` (stereo not given)?
PKA-R2B activ: inactive; MsrA inh: inactive; MsrA act: inactive; SUMO Mot1 rescue: inactive; PKA-R1A activ: inactive

What do the screens show for `CN1/C(=C\C=Nc2cc(S(=O)(=O)N3CCOCC3)ccc2N2CCOCC2)C(C)(C)c2ccccc21`?
PKA-R2B activ: inactive; MsrA inh: 7.6; MsrA act: inactive; SUMO Mot1 rescue: inactive; PKA-R1A activ: inactive; MsrA inh confirm: inactive

Results for CCN(CC(=O)Nc1ccc(NC(C)=O)cc1)C(=O)c1cccc(S(=O)(=O)N2CCc3ccccc3C2)c1 ?
PKA-R2B activ: inactive; MsrA inh: inactive; MsrA act: inactive; SUMO Mot1 rescue: inactive; PKA-R1A activ: inactive

How did COCc1cc(N2CCN(C(=O)OC(C)(C)C)C[C@H]2C)ccc1N1CCS(=O)(=O)CC1 do in these assays?
MsrA inh: inactive

What do the screens show for `O=[N+]([O-])c1ccccc1S(=O)(=O)Nc1ccc(-c2ccc(N3CCCC3)nn2)cc1`?
PKA-R2B activ: inactive; MsrA inh: 5.0; MsrA act: inactive; SUMO Mot1 rescue: inactive; PKA-R1A activ: inactive; MsrA inh confirm: inactive

What do the screens show for `Cc1ccc(/C=C2\SC(N3CCCCC3)=NC2=O)cc1`?
PKA-R2B activ: inactive; MsrA inh: 5.0; MsrA act: inactive; SUMO Mot1 rescue: inactive; PKA-R1A activ: inactive; MsrA inh confirm: 4.8

How did Oc1ccc(C(=S)N2CCCCC2)cc1 do in these assays?
PKA-R2B activ: inactive; MsrA inh: inactive; MsrA act: inactive; SUMO Mot1 rescue: inactive; PKA-R1A activ: inactive

How did C[C@@H]1CN(c2ccc(N3CCNC[C@H]3C)cc2C#N)C[C@H](C)O1 do in these assays?
MsrA inh: inactive

What do the screens show for `CCOC(=O)C1CSCCS(=O)(=O)N1Cc1cccc(Cl)c1` (stereo not given)?
MsrA inh: inactive

How did C[C@H](O)[C@@H]1C(=O)N2CCc3c([nH]c4c(-c5ccccc5)cccc34)[C@@H]2C[C@@H]1N(C)CC1CCCCC1 do in these assays?
MsrA inh: inactive

How did CCCCN1C(=O)C(CC(=O)NCCN2CCOCC2)CC(C(=O)N(CC)CC)=C1C (stereo not given) do in these assays?
PKA-R2B activ: inactive; MsrA inh: inactive; MsrA act: inactive; PKA-R1A activ: inactive

What do the screens show for `Cc1ccc(S(=O)(=O)/N=C2\C=C(Nc3cccc(C(=O)O)c3)C(=O)c3ccccc32)c(C)c1`?
PKA-R2B activ: inactive; MsrA inh: 25; MsrA act: inactive; SUMO Mot1 rescue: inactive; PKA-R1A activ: inactive; MsrA inh confirm: 30

How did COC(=O)c1ccc2nc(Nc3nc4ccc(F)cc4s3)sc2c1 do in these assays?
PKA-R2B activ: inactive; MsrA inh: inactive; MsrA act: inactive; SUMO Mot1 rescue: inactive; PKA-R1A activ: inactive

What do the screens show for `Cn1cnnc1SCc1ccc(C(=O)N/N=C/c2cccs2)cc1`?
PKA-R2B activ: inactive; MsrA inh: 4.7; MsrA act: inactive; SUMO Mot1 rescue: inactive; PKA-R1A activ: inactive; MsrA inh confirm: inactive
